# Test results taken from PubChem BioAssay (NCI).
# “And” between values parts separate entries of the source, which are not always exact repeats. Equal values may be shown once. This is part of a sample that, as a whole, favours compounds with a hit. Of some 79,000 tested, about 15% had one in any assay. Some structures have more than one record in an assay (separate samples or runs), and their calls can disagree. The source made the active and inactive calls. Rule as the data show it: active = growth inhibition above about 70%; inactive = the rest.
# Key:
# [1] = NCI Yeast Anticancer Drug Screen. Data for the rad50 strain (AID 155);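 also: 0% = growth of vehicle-only cultures of the same strain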; details: S. cerevisiae rad50 strain growth inhibition; at 50.0 µM; stronger effect = higher value
# Summary of the method: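 Inhibition values express reduced yeast growth in compound-treated cultures relative to vehicle-treated controls.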
# [2] = NCI Yeast Anticancer Drug Screen. Data for the mec2-1 strain (AID 157); details: S. cerevisiae mec2-1 strain, at 50.0 µM, stronger effect = higher value
# Summary of the method: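 Vehicle-treated cultures served as reference for growth inhibition of compound-exposed mec2-1 yeast.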
# [3] = NCI Yeast Anticancer Drug Screen. Data for the sgs1 mgt1 strain (AID 161);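 also: 0% = growth of cultures given vehicle only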; details: S. cerevisiae sgs1 mgt1 strain, at 50.0 µM, stronger effect = higher value
# Summary of the method: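 Genetically altered yeast, compound exposure, growth inhibition relative to vehicle.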
# [4] = NCI Yeast Anticancer Drug Screen. Data for the cln2 rad14 strain (AID 165);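 also: 0% = growth equal to vehicle treated cultures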; details: S. cerevisiae cln2 rad14 strain, at 50.0 µM, stronger effect = higher value
# Summary of the method: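 Each compound was tested on cln2 rad14 yeast. Inhibition of growth was calculated against vehicle-exposed controls.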
# [5] = NCI Yeast Anticancer Drug Screen. Data for the bub3 strain (AID 167); details: S. cerevisiae bub3 mutant strain, at 50.0 µM, stronger effect = higher value
# Summary of the method: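 Steps: expose the mutant yeast strain to compound; grow alongside vehicle-treated cultures; measure growth; express inhibition against the vehicle cultures.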
# [6] = NCI Yeast Anticancer Drug Screen. Data for the mlh1 rad18 strain (AID 175); details: S. cerevisiae mlh1 rad18 strain growth inhibition; at 50.0 µM; stronger effect = higher value
# Summary of the method: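 Vehicle-treated cultures served as the reference for growth inhibition in a yeast strain carrying DNA damage repair alterations exposed to each compound.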
SMILES,growth inhibition [1],growth inhibition [2],growth inhibition [3],growth inhibition [4],growth inhibition [5],growth inhibition [6]
COC1OC(COC(=O)c2ccc([N+](=O)[O-])cc2)C2OC12 (stereo unspecified),7.6% (inactive) and -6.95% (inactive),-7.95% (inactive) and -1% (inactive),8.7% (inactive) and 1.4% (inactive),17.2% (inactive) and 28.4% (inactive),27.2% (inactive) and -2.85% (inactive),7.95% (inactive) and 8.15% (inactive)
COC(=O)/C=C\C(=O)O,-4.95% (inactive) and 5.05% (inactive),-4.85% (inactive) and -16.4% (inactive),-1.75% (inactive) and -2.6% (inactive),-15.7% (inactive) and -17.2% (inactive),3.35% (inactive) and -23.7% (inactive),14.2% (inactive) and 8.65% (inactive)
CCCCCCCC/C=C\CCCCCCCCOCC(O)CO (stereo unspecified),-8.65% (inactive) and -26.1% (inactive),-25.6% (inactive) and -20.9% (inactive),-1.8% (inactive) and -4% (inactive),-17.9% (inactive) and 3.35% (inactive),-25.4% (inactive) and -31.6% (inactive),-27.6% (inactive) and -20.8% (inactive)
CC(=O)OCC(OC(C)=O)C(OC(C)=O)C(OC(C)=O)C(C=NN(C(C)=O)S(=O)(=O)c1ccc(/C=C2\NC(=O)N(C)C2=O)cc1)OC(C)=O (stereo unspecified),10.8% (inactive) and 20.4% (inactive),5.25% (inactive) and -9.85% (inactive),19.9% (inactive) and 15.7% (inactive),12.8% (inactive) and 33.5% (inactive),12.7% (inactive) and 12.6% (inactive),22.8% (inactive) and 12.1% (inactive)
O=C(O)/C=C(\F)C(=O)O,-9.8% (inactive) and 14.7% (inactive),-14.2% (inactive) and 7.95% (inactive),-3.05% (inactive) and 10.9% (inactive),-1.6% (inactive) and -9.15% (inactive),3.65% (inactive) and -20.8% (inactive),0.7% (inactive) and 11.6% (inactive)
COc1cc(N)ccc1NC(C)=O,-5.25% (inactive) and 0.6% (inactive),-13.6% (inactive) and -12.7% (inactive),4.45% (inactive) and -35.6% (inactive),18.4% (inactive) and -41% (inactive),-0.9% (inactive) and -2.55% (inactive),18.8% (inactive) and -21.4% (inactive)
CCOC(=O)C(c1ccccc1)c1cccc(C(C(=O)OCC)c2ccccc2)n1 (stereo unspecified),3.1% (inactive) and 8.55% (inactive),0.2% (inactive) and 0.1% (inactive),-16.9% (inactive) and -33.5% (inactive),-3.05% (inactive) and -41.7% (inactive),1.8% (inactive) and -3.6% (inactive),17.6% (inactive) and -13.7% (inactive)
Oc1ccccc1CNCc1ccccc1O,-6.65% (inactive) and -16.2% (inactive),-13.5% (inactive) and -2.7% (inactive),-5.5% (inactive) and -33% (inactive),23.8% (inactive) and -28.1% (inactive),0.5% (inactive) and -28.2% (inactive),-1.05% (inactive) and 3.55% (inactive)
S=c1nc[nH]c2ccccc12,-2.5% (inactive) and -12.8% (inactive),-4.8% (inactive) and -16.8% (inactive),-11% (inactive) and 12.9% (inactive),-98.9% (inactive) and -0.05% (inactive),-2.75% (inactive) and -2.25% (inactive),5% (inactive) and 5.65% (inactive)
COc1ccc2[nH]ccc(=O)c2c1,-28.1% (inactive) and 8.75% (inactive),-24.3% (inactive) and -0.05% (inactive),-47.5% (inactive) and 12.3% (inactive),-4.25% (inactive) and -5.6% (inactive),-43% (inactive) and -3.7% (inactive),-18.7% (inactive) and 5.95% (inactive)
COc1ccc(/C=C\c2cc(OC)c(OC)c(OC)c2)cc1OC(=O)C(N)CCC(=O)O (stereo unspecified),-5.3% (inactive) and 8.35% (inactive),-18.3% (inactive) and -10.8% (inactive),-0.6% (inactive) and -3.85% (inactive),21.9% (inactive) and 6.7% (inactive),-19.6% (inactive) and 34% (inactive),79.2% (active) and 3.3% (inactive)
Nc1nc(N)c2ncn(C3OC(CO)C(OC4OC(CO)C(O)C(O)C4O)C(O)C3O)c2n1 (stereo unspecified),-0.55% (inactive) and -12.2% (inactive),12.8% (inactive) and 7.45% (inactive),2.45% (inactive) and -27.6% (inactive),-2.65% (inactive) and -19.2% (inactive),1.8% (inactive) and -17.8% (inactive),22.3% (inactive) and -10.3% (inactive)
Cc1c2cc(O)c(=O)cc-2oc2cc(O)c(O)cc12,45.9% (inactive) and 30.5% (inactive),29.6% (inactive) and 6.2% (inactive),36.1% (inactive) and 50.1% (inactive),20.9% (inactive) and 31.9% (inactive),36.7% (inactive) and 47.6% (inactive),40.1% (inactive) and 34.9% (inactive)
CSCCC(NC(=O)CN)C(=O)O (stereo unspecified),8.7% (inactive) and -6.35% (inactive),-14.6% (inactive) and -11.8% (inactive),3% (inactive) and -2.45% (inactive),14.4% (inactive) and 0.15% (inactive),-7.15% (inactive) and -13.8% (inactive),5.35% (inactive) and -7.05% (inactive)
CN(C)CC1CC(=O)C(CN(C)C)CC1=O (stereo unspecified),7.35% (inactive) and -5.3% (inactive),1.85% (inactive) and -5.7% (inactive),-10.1% (inactive) and -21.7% (inactive),4% (inactive) and -37.1% (inactive),-7.45% (inactive) and -15.6% (inactive),18.6% (inactive) and -8.8% (inactive)
CC1=C/C(=C(\c2cc(C)c(O)c(C(=O)O)c2)c2c(Cl)ccc(S(=O)(=O)O)c2Cl)C=C(C(=O)O)C1=O,25.6% (inactive) and -15.2% (inactive),0.1% (inactive) and -0.75% (inactive),22.8% (inactive) and -4.2% (inactive),21.1% (inactive) and -2.6% (inactive),-3.05% (inactive) and -7.4% (inactive),41.5% (inactive) and -2.55% (inactive)
N#CC(c1ccc([N+](=O)[O-])cc1)C(CC(=O)c1ccccc1)c1ccccc1 (stereo unspecified),-1.3% (inactive) and -14.2% (inactive),-3% (inactive) and -14.6% (inactive),-15.2% (inactive) and -17.2% (inactive),-28.3% (inactive) and -46.9% (inactive),37.8% (inactive) and 12.6% (inactive),36.5% (inactive) and 14.3% (inactive)
O=C(CCCC(=O)NO)NO,5.4% (inactive) and 2.75% (inactive),-2.25% (inactive) and 0.6% (inactive),-1.3% (inactive) and -6.9% (inactive),-8.15% (inactive) and -26.6% (inactive),-5.05% (inactive) and -22.9% (inactive),2.65% (inactive) and -37.4% (inactive)
CC(O)COc1ccc(C2CCCCC2)cc1 (stereo unspecified),27.9% (inactive) and 8% (inactive),10.4% (inactive) and -21.6% (inactive),7.3% (inactive) and 16.4% (inactive),-10.2% (inactive) and -25.9% (inactive),-2.55% (inactive) and -5.5% (inactive),-11.6% (inactive) and 13% (inactive)
C=C1C(=O)OC2C1CCC(C)C1CCC(=O)OC12C (stereo unspecified),50.9% (inactive) and -7.2% (inactive),58.8% (inactive) and -1.4% (inactive),43.1% (inactive) and 17.2% (inactive),35% (inactive) and 18.6% (inactive),64% (inactive) and 13.6% (inactive),54.5% (inactive) and 3.8% (inactive)
OC(CBr)C(O)C(O)C(O)CBr (stereo unspecified),13.9% (inactive) and 16.8% (inactive),7.6% (inactive) and -4.25% (inactive),4.15% (inactive) and -11.3% (inactive),8.75% (inactive) and -9.4% (inactive),-10.8% (inactive) and 0.2% (inactive),-13% (inactive) and -11.9% (inactive)
